Experimental data published in PubChem BioAssay (NCI).
Several values for one entry are separate records, joined by “and”; a condition that tells them apart may be missing. Equal values may be shown once. About 79,000 compounds went through this panel and 15% of them were active in at least one assay; those are over-represented in the sample as a whole. Unmarked numbers belong to inactive results. Activity calls are given as the source filed them. Cut-off read from the data, not from the text of the source: active = growth inhibition above about 70%; inactive = the rest.

Experiments:
[1] = NCI Yeast Anticancer Drug Screen. Data for the rad50 strain (AID 155);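 note: 0% = growth of vehicle-only cultures of the same strain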; conditions: S. cerevisiae rad50 strain growth inhibition; at 50.0 µM; stronger effect = higher value
Summary of the method: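 DNA repair mutant yeast, compound exposure, growth read-out; inhibition is taken relative to vehicle.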

[2] = NCI Yeast Anticancer Drug Screen. Data for the mec2-1 strain (AID 157); conditions: S. cerevisiae mec2-1 strain, at 50.0 µM, stronger effect = higher value
Summary of the method: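 Strain: mec2-1 (DNA repair/cell cycle alteration). Compound exposure, then growth measured; inhibition expressed relative to vehicle.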

[3] = NCI Yeast Anticancer Drug Screen. Data for the sgs1 mgt1 strain (AID 161);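 note: 0% = growth of cultures given vehicle only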; conditions: S. cerevisiae sgs1 mgt1 strain, at 50.0 µM, stronger effect = higher value
Summary of the method: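 Read-out: growth inhibition vs vehicle controls. Cells: mutant yeast strain deficient in DNA damage repair.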

[4] = NCI Yeast Anticancer Drug Screen. Data for the cln2 rad14 strain (AID 165);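 note: 0% = growth equal to vehicle treated cultures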; conditions: S. cerevisiae cln2 rad14 strain, at 50.0 µM, stronger effect = higher value
Summary of the method: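 Compounds are applied to the cln2 rad14 yeast strain, and growth is then compared with that of vehicle-treated cultures to give inhibition.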

[5] = NCI Yeast Anticancer Drug Screen. Data for the bub3 strain (AID 167); conditions: S. cerevisiae bub3 mutant strain, at 50.0 µM, stronger effect = higher value
Summary of the method: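 In this screen, a yeast mutant lacking normal mitotic checkpoint function is challenged with compound. Relative growth versus vehicle gives the inhibition value.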

[6] = NCI Yeast Anticancer Drug Screen. Data for the mlh1 rad18 strain (AID 175); conditions: S. cerevisiae mlh1 rad18 strain growth inhibition; at 50.0 µM; stronger effect = higher value
Summary of the method: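 Read-out is yeast growth inhibition, calculated against vehicle-only controls. The compound was applied to a strain engineered with DNA damage repair alterations.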

Compound	growth inhibition [1]	growth inhibition [2]	growth inhibition [3]	growth inhibition [4]	growth inhibition [5]	growth inhibition [6]
CN1CC(C(=O)NO)C=C2c3cccc4[nH]cc(c34)CC21 (centres undefined)	8.8%	42.5%	23.5%	-3.7%	41.5%	14.4%
COc1ccc2n[se]nc2c1	46.4%	28.1%	26.9%	11.6%	51.6%	21%
c1ccc(C2=NC(c3ccccc3)N3CC23c2ccccc2)cc1 (centres undefined)	12.8%	15.2%	5.05%	-7.6%	15.2%	24.4%
CCOC(=O)C1(O)N=C(c2ccccc2)c2ccccc2-n2cccc21 (centres undefined)	-21.4%	-45.2%	-2.6%	-23.9%	10.2%	-3.2%
Cc1ccccc1[N+](=O)[O-]	19.1%	13.6%	2.5%	9.45%	-10.1%	-3.3%
CC1C/C(=C\N=[N+]=[N-])C(=O)O1 (centres undefined)	-11.4%	14.7%	6%	-4.9%	12.4%	-0.05%
O=P(O)(O)C(O)c1ccccc1 (centres undefined)	-20.1%	-31.9%	-15.4%	-1.9%	-19.2%	17.6%
CCCCN(CCCC)CC(=O)c1ccc(Br)cc1	7.05%	2.5%	20.2%	-24.4%	18%	27.6%
O=C(Cc1ccccc1)Nc1ccc(Cl)cc1C(=O)c1ccccc1	1.95%	44.2%	40.1%	-18.3%	23.1%	36.7%
CNN	19.6%	-4.8%	34.1%	3.3%	-1.8%	40.1%
O.O.O=C(O)CC(=O)O.[NH-]C1CCCCC1[NH-].[Pt+2] (centres undefined)	-25.4%	-5.3%	-20.4%	-18.9%	2.75%	-28.6%
O=C(CC(=O)C(F)(F)F)c1ccco1	34%	-25.9%	-19.1%	-49.8%	-16.5%	-8.45%
CC(=O)Nc1ccc(NN=O)cn1	40.9%	4.7%	-15.9%	-7.95%	-37.8%	12.2%
Cc1ccc(S(=O)(=O)CC([Se]C#N)c2ccccc2)cc1 (centres undefined)	-21.1%	2.2%	-15.1%	-3.9%	-6.1%	1.45%
C1CC[N-]CC1.CC(=N\O)/C(C)=N/O.CC(=N\O)/C(C)=N/O.C[C-]=O.[Co+2]	-3.6%	18.4%	10.3%	23.6%	19%	14.4%
O=C(O)c1ccccc1O.[Cu]	-31.2%	-32.5%	-36.8%	-3.85%	-19.1%	-8.65%
COc1ccc(CCNC2CC3CCC2(C)C3(C)C)cc1OC (centres undefined)	15.6%	12.8%	11.5%	-22.3%	8.75%	24.9%
C=CC12CN(C)C3C4COC(CC41)C1(C(=O)Nc4ccccc41)C32 (centres undefined)	1.25% and -22.5%	-3.3% and -18.6%	-7.35%	-13.5%	-11.6%	29.2% and -19.2%
C/C(=N\N(C)C)C(CN(C)C)C(c1ccccc1)c1c(O)c2ccccc2oc1=O (centres undefined)	16.8%	-18.5%	13.8%	1.5%	37.8%	18.9%
C[CH2][Sn]([CH2]C)([O]C(=O)c1ccc(F)cc1)[O]C(=O)c1ccc(F)cc1	30.5%	17.7%	38.5%	15.1%	15.2%	17.6%

Compound	growth inhibition [1]	growth inhibition [2]	growth inhibition [3]	growth inhibition [4]	growth inhibition [5]	growth inhibition [6]
O=NNc1ncccn1	-20.2%	-11.7%	3.7%	4.3%	-0.2%	-23%
O=c1c2cc(Br)cc(Br)c2[nH]c(=S)n1-c1ccccc1	-2.45%	31.4%	21.5%	21.4%	27.6%	19.8%
CC(=O)OC1(c2nccc3ccccc23)CCN(Cc2ccccc2)CC1	17.8%	9.45%	6.8%	-8.3%	7.25%	12%
Cc1cccc(N2C(=O)C3C(C2=O)C2(Cl)C(Cl)=C(Cl)C3(Cl)C2(Cl)Cl)c1C (centres undefined)	88.2% (active)	48.6%	50.5%	57%	65.6%	56%
O=C([O-])c1ccccc1Nc1ccccn1.O=C([O-])c1ccccc1Nc1ccccn1.[Ni+2]	-15%	-12.4%	-15.6%	8.15%	-16.8%	-9.85%
O.O=[Se](=O)(O)O.[NH-]C1CCCCC1[NH-].[Pt+2] (centres undefined)	-16.1%	-16.9%	-16.1%	-21.5%	-36.1%	-55.5%
COC(=O)C(C)NP(=O)(N1CC1)N1CC1 (centres undefined)	1.5%	-2.25%	-5.05%	-10.2%	-7.85%	-14.3%
CCCCC(CC)C(O)P(=O)(OCC)OCC (centres undefined)	-0.55%	19%	-2.3%	-21.9%	23.7%	9.9%
COc1cc[c]([Pb]([c]2ccc(Cl)cc2)([c]2ccc(Cl)cc2)[c]2ccc(OC)cc2)cc1	-13.4%	-8.95%	-1.1%	-25.7%	-4.25%	16.2%
CC1=NCCN=C(C)C1[N+](=O)[O-]	6.7%	10.9%	39.2%	0.55%	2.65%	24.3%
S=P(c1ccccc1)(N1CCOCC1)N1CCOCC1	7.8%	-9.85%	7.65%	-16.4%	13.4%	-1.9%
COP(=O)(NC(C)=O)OC	11.6%	-14.7%	-4.5%	-45.8%	-10.5%	-1.55%
CCOC(=O)C1C(=O)CN2CCc3c([nH]c4ccccc34)C12C(=O)OCC (centres undefined)	21.2%	15.3%	31.6%	15.6%	1.95%	24.4%
C[N+](C)(C)CC1CCCCCCCCCCC1=O (centres undefined)	-4.85%	-10.4%	-25.2%	7.75%	-16.4%	-9.75%
S=C(N/N=C/c1ccc(Cl)cc1)NC1CN2CCC1CC2 (centres undefined)	-1.6%	9.6%	-22.1%	-15.8%	-7.9%	11.7%
C[C@@H]1C[C@@]2(O[C@@H]2C)C(=O)O[C@@H]2CCN3CC=C(COC(=O)[C@]1(C)O)[C@H]23	-4.5%	-16.2%	-7.95%	13.3%	-4.9%	-75%
COc1ccc2c(c1)-c1c(ccc(OC)c1OC(=O)C(=O)c1ccccc1)CC(Cl)N(C)CC2.[O]=[Cr](=[O])([OH])[OH] (centres undefined)	-18.3%	-0.55%	-19.5%	-17%	-1.3%	-1.25%
COc1ccc(CCNCc2ccc3ccccc3n2)cc1OC	-0.35%	-10.5%	7.2%	-16.4%	-11.5%	7.5%
ClCc1ccc2ccccc2n1	19.1% and 11.7%	-8.8% and -0.5%	-3.8% and 8.5%	7.55% and 3.35%	-17.6% and -7.65%	9.75% and 4.55%
